Test results reported in PubChem BioAssay AID1030 (National Center for Advancing Translational Sciences (NCATS), 2008).
Among all 220,000 compounds or so, about 16,000 (7.3%) were called active. Inconclusive results (about 25%) are left out. Calls follow the shape of the dose curve; as a rule, active = well fitted inhibition curve with a large enough effect (not every such curve was filed as active); inconclusive = small, poorly fitted or top-dose-only effect, or another doubt; inactive = no such curve, though single readings can be large or run the other way. What follows is part of a selection rich in actives, with near analogues and random picks from the rest. Square brackets hold non-standard residues; d marks the D form. Peptide text beside a SMILES is read from it. ξ: configuration not given here. ξM = CSCCC(N)C(=O)O

Each molecule was assayed against Aldehyde dehydrogenase 1A1 (Homo sapiens) (UniProt P00352) (assay: qHTS Assay for Inhibitors of Aldehyde Dehydrogenase 1 (ALDH1A1)). Details: Purified ALDH1A1, NADH fluorescence, propionaldehyde substrate; series mostly up to 75.3 µM; activity, negative = inhibition: at the top concentration.
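For activity, negative = inhibition in this document: plate controls were no enzyme wells and a reference inhibitor.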
Potency is read from the fitted curve at half-maximal effect.

Sequence of Aldehyde dehydrogenase 1A1 (Homo sapiens) (P00352 whole entry, looked up): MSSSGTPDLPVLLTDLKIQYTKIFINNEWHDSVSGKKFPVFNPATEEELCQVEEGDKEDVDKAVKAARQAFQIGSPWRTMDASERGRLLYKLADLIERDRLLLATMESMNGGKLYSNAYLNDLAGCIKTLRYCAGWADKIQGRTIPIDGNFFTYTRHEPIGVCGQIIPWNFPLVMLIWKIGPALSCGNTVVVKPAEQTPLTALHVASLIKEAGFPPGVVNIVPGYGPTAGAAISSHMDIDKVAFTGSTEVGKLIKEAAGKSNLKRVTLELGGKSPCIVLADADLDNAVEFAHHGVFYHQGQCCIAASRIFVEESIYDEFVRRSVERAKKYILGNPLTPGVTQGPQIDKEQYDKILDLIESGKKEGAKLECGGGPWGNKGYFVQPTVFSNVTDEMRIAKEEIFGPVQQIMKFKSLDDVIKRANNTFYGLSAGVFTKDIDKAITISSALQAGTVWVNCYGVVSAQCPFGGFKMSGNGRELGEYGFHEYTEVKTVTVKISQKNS

SMILES	activity, negative = inhibition	Potency
CC1(C)CC(CC(=O)O)C(=O)O1 (stereo not given)	-1.05% (inactive)	
CC1CCN(S(=O)(=O)c2ccc(S(=O)(=O)NCc3ccco3)cc2)CC1	12.9% (inactive)	
CCCn1nnc2sc3c(c2c1=O)CCC(C)C3 (stereo not given)		6.31 µM (active)
COc1ccc(C(=O)Nc2c(Cl)cc(Cl)cc2C(=O)N2CCC(C)CC2)cc1	5.74% (inactive)	
CCOC(=O)c1cc2c(=O)[nH]c(C(Cl)(Cl)Cl)nc2o1	9.51% (inactive)	
COc1ccc(N2CCN(C(C)=C3C(=O)c4ccccc4C3=O)CC2)cc1	2.48% (inactive)	
CCC(CC)C(=O)N1CC(=O)Nc2ccc(Br)cc2C1c1ccccc1 (stereo not given)	0.759% (inactive)	
Cc1ccc(Oc2ccc(N)cc2)cc1		17.8 µM (active)
CCOc1cccc(/C=N/NC(=S)NCCN2CCOCC2)c1O	-10.2% (inactive)	
OCCCC1CCCCN1Cc1nc(Cc2ccccc2Cl)no1 (stereo not given)	4.73% (inactive)	
CC(C)(C)c1nc(NCC2CCCO2)c2nnn(Cc3ccccc3)c2n1 (stereo not given)	6.84% (inactive)	
CSc1nc(N(C)NC(=O)c2cccc(C)c2)c2ccccc2n1	-0.565% (inactive)	
Cc1ccccc1CN1CCN(C(=O)c2cccc(F)c2)CC1		15.8 µM (active)
CCOc1ccc(Br)cc1S(=O)(=O)Nc1cccc(S(=O)(=O)N(CC)CC)c1		11.2 µM (active)
O=C(Nc1ccc(N2CCOCC2)nc1)c1c(F)cccc1F	7.81% (inactive)	
S=c1[nH]nc(-c2ccccc2)n1/N=C/c1c[nH]c2ccccc12	-1.77% (inactive)	
COc1ccc(N2C(=O)C(CC(=O)Nc3ccc(F)cc3)N(CCc3cccs3)C2=O)cc1 (stereo not given)	-2.98% (inactive)	
O=C(Nc1cccc2ncccc12)c1ccc(-c2ccc(Cl)cc2Cl)o1	12.5% (inactive)	
Cc1ccc(/C=N/NC(=O)CSc2ccccn2)o1		7.94 µM (active)
C/C(=C\c1ccco1)C1Nc2cccc3cccc(c23)N1		10 µM (active)
COc1ccccc1NC(=S)N1CCC(NC(=O)C23CC4CC(CC(C4)C2)C3)CC1	-1.91% (inactive)	
COC(=O)Cc1c(O)ccn(Cc2cccc(C(F)(F)F)c2)c1=O	-4.24% (inactive)	
Cc1ccnc(NS(=O)(=O)c2ccc(NC(=O)c3ccc(S(=O)(=O)N4CCOCC4)cc3)cc2)n1	-5.25% (inactive)	
COC(=O)CNC(=O)C(CCSC)NC(C)=O (stereo not given) (Ac-[ξM]-Gly-OMe)	-1.51% (inactive)	
COC(=O)[C@@H](NC(=O)NCc1cccc(OC)c1)C(C)C		10 µM (active)
COCCOC(=O)c1sc(=S)n(CCOC)c1N		10 µM (active)
COc1cc(/C=C/CO)cc(OC)c1O[C@@H]1O[C@H](CO)[C@@H](O)[C@H](O)[C@H]1O	7.97% (inactive)	
COc1cccc(OC)c1C(=O)Nc1nnc(C(C)C)s1		7.08 µM (active)

SMILES	activity, negative = inhibition	Potency
CCOC(=O)c1ccc(NC(=O)C2CC(=O)Nc3nc4ccccc4n32)cc1 (stereo not given)	12.3% (inactive)	
CCOC(=O)c1c(C)[nH]c(C(=O)COc2ccc3c(c2)OCO3)c1C	-4.6% (inactive)	
c1ccc(Cc2cc[n+](Cc3ccccc3)cc2)cc1	-6.45% (inactive)	
Cc1ccc(C)c(-n2ccnc2SCC(N)=O)c1	21.3% (inactive)	
CC(C)=CCN1CCN(Cc2ccc(Oc3ncccn3)cc2)CC1CCO (stereo not given)	17.4% (inactive)	
COc1ccc(OC)c(-n2c(=S)[nH]c3cc(C(=O)N4CCCCC4)ccc3c2=O)c1	-1.79% (inactive)	
O=C(NC1CCCCC1)C1c2ccccc2C(=O)N1Cc1ccco1 (stereo not given)	-7.86% (inactive)	
C=C(C(C)=O)C(O)c1ccc([N+](=O)[O-])cc1 (stereo not given)	-8.28% (inactive)	
COCCn1c(C)cc(C(=O)CSc2ncnc3sc4c(c23)CCC4)c1C	-6.4% (inactive)	
S=C(NCCc1ccccc1)N1CCCCC1	-4.74% (inactive)	
Nc1nonc1C(=O)NCCc1ccccc1	0.527% (inactive)	
O=C(O)Cc1ccc(NCc2ccccc2Cl)cc1	9.94% (inactive)	
O=C1CSC(c2cccc(F)c2)N1c1ccccc1F (stereo not given)		14.1 µM (active)
CC(=O)Nc1nc(N(C)C)nc(N(C)C)n1	5% (inactive)	
Cn1nnc(NC(=O)CSc2ncn[nH]2)n1	3.76% (inactive)	
COc1ccccc1-n1c(CNC(=O)c2ccccc2)nnc1SCC(=O)Nc1nnc(C)s1	-1.72% (inactive)	
CCCCn1c(N)c(N(CC)C(=O)/C=C/c2ccco2)c(=O)[nH]c1=O	-2.37% (inactive)	
CCn1c(SCC(=O)Nc2ccc3c(c2)OCCO3)nc2c(c1=O)SC(C)C2 (stereo not given)	0.288% (inactive)	
CC(c1ccco1)N(C(=O)c1ccc(S(=O)(=O)N2CCCCC2)cc1)c1ccccn1 (stereo not given)		12.6 µM (active)
O=C(CSc1ncnc2c1nnn2Cc1ccc(F)cc1)NC1CCCC1	5.38% (inactive)	
O=C(Nc1nnc(Cc2ccc(Cl)cc2)s1)c1cccnc1	-0.189% (inactive)	
CCc1ccccc1NC(=S)N(CCN1CCCCCC1)Cc1ccco1	-4.85% (inactive)	
c1ccc2sc(NN=C3CCCC3)nc2c1	-5.13% (inactive)	
CC(=O)NC(=S)NNC(=O)c1ccc(Br)cc1		11.2 µM (active)
Cc1cc(C)n(-c2ccc3nncn3n2)n1	9.72% (inactive)	
COc1ccccc1N1CCN(C(=O)CN(Cc2ccc(Cl)cc2)S(C)(=O)=O)CC1	3.38% (inactive)	
CC(=O)C1=C(C)NC(C)=C(C(C)=O)C1c1cn(-c2ccccc2)nc1-c1cccs1	6.63% (inactive)	
